# Assay results: article PMC8384837, “Expanding the binding specificity for RNA recognition by a PUF domain”
# What was measured:
# Test in all cases: yeast three-hybrid, YBZ-1, SC-Leu-His + 0.5 mM 3-AT, 4 days
# Conditions in all cases: tags: N-Gal4 AD-HA kept; label: inside an RPR1-promoter hybrid RNA with tandem MS2 sites; ssRNA
# [1] = target: PUM1 PUF domain R1-RLT (Homo sapiens, UniProt Q14671 828-1176, S863R;R864L;Q867T)
# Outline: (§1)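 The interaction score is the logarithmic change in variant frequency from input to selection. It uses log2, with a pseudocount of 1 for absent variants, and frequencies came from PCR-amplified, Illumina-sequenced repeat regions. The libraries were Pumilio-1 PUF domains randomized at the three base-contacting residues per repeat, co-expressed with matching RNA elements in strain YBZ-1 (LexA–MS2 coat fusion, HIS3 reporter). Plating lasted four days on SC-Leu (input) or SC-Leu-His + 0.5 mM 3-AT (selection).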
# [2] = target: PUM1 PUF domain R7-RGL (Homo sapiens, UniProt Q14671 828-1176, S1079R;N1080G;E1083L)
# Outline: as §1
# [3] = target: PUM1 PUF domain R3-RTF (Homo sapiens, UniProt Q14671 828-1176, C935R;R936T;Q939F)
# Outline: as §1
# [4] = target: PUM1 PUF domain R2-VYL (Homo sapiens, UniProt Q14671 828-1176, N899V;Q903L)
# Outline: as §1
# [5] = target: PUM1 PUF domain R8-PWY (Homo sapiens, UniProt Q14671 828-1176, N1122P;Y1123W;Q1126Y)
# Outline: as §1
# [6] = target: PUM1 PUF domain R8-YYR (Homo sapiens, UniProt Q14671 828-1176, N1122Y;Q1126R)
# Outline: as §1
# [7] = target: PUM1 PUF domain R8-SYN (Homo sapiens, UniProt Q14671 828-1176, N1122S;Q1126N)
# Outline: as §1
# [8] = target: PUM1 PUF domain R4-ARS (Homo sapiens, UniProt Q14671 828-1176, N971A;H972R;Q975S)
# Outline: as §1
# [9] = target: PUM1 PUF domain R4-CPG (Homo sapiens, UniProt Q14671 828-1176, N971C;H972P;Q975G)
# Outline: as §1
# [10] = target: PUM1 PUF domain R5-KTL (Homo sapiens, UniProt Q14671 828-1176, C1007K;R1008T;Q1011L)
# Outline: as §1
# [11] = target: PUM1 PUF domain R5-KRD (Homo sapiens, UniProt Q14671 828-1176, C1007K;Q1011D)
# Outline: as §1
# [12] = target: PUM1 PUF domain R5-KQV (Homo sapiens, UniProt Q14671 828-1176, C1007K;R1008Q;Q1011V)
# Outline: as §1
# [13] = target: PUM1 PUF domain R5-LWV (Homo sapiens, UniProt Q14671 828-1176, C1007L;R1008W;Q1011V)
# Outline: as §1
# [14] = target: PUM1 PUF domain R7-TPG (Homo sapiens, UniProt Q14671 828-1176, S1079T;N1080P;E1083G)
# Outline: as §1
# [15] = target: PUM1 PUF domain R7-GIV (Homo sapiens, UniProt Q14671 828-1176, S1079G;N1080I;E1083V)
# Outline: as §1
# [16] = target: PUM1 PUF domain R3-TCD (Homo sapiens, UniProt Q14671 828-1176, C935T;R936C;Q939D)
# Outline: as §1
# [17] = target: PUM1 PUF domain R3-SPW (Homo sapiens, UniProt Q14671 828-1176, C935S;R936P;Q939W)
# Outline: as §1
# [18] = target: PUM1 PUF domain R3-SPD (Homo sapiens, UniProt Q14671 828-1176, C935S;R936P;Q939D)
# Outline: as §1
# [19] = target: PUM1 PUF domain R5-ERC (Homo sapiens, UniProt Q14671 828-1176, C1007E;Q1011C)
# Outline: as §1
# [20] = target: PUM1 PUF domain R5-LHG (Homo sapiens, UniProt Q14671 828-1176, C1007L;R1008H;Q1011G)
# Outline: as §1
# Sequence of PUM1 PUF domain R4-ARS (Q14671 828-1176 N971A/H972R/Q975S): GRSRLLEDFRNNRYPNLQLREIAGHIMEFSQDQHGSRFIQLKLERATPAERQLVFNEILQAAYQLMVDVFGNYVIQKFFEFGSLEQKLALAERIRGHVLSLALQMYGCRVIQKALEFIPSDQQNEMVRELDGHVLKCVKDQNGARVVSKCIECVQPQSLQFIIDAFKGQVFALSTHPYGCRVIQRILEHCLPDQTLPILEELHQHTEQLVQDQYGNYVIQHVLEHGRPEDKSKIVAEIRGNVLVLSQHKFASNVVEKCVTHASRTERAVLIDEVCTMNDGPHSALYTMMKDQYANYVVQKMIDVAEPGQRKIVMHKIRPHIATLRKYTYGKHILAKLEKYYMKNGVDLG
# Sequence of PUM1 PUF domain R4-CPG (Q14671 828-1176 N971C/H972P/Q975G): as the sequence (Q14671 828-1176 N971A/H972R/Q975S) above, with A144C, R145P, S148G counted along it
# Sequence of PUM1 PUF domain R5-KRD (Q14671 828-1176 C1007K/Q1011D): as the sequence (Q14671 828-1176 N971A/H972R/Q975S) above, with A144N, R145H, S148Q, C180K, Q184D counted along it
# Sequence of PUM1 PUF domain R5-ERC (Q14671 828-1176 C1007E/Q1011C): as the sequence (Q14671 828-1176 N971A/H972R/Q975S) above, with A144N, R145H, S148Q, C180E, Q184C counted along it
# Sequence of PUM1 PUF domain R5-LHG (Q14671 828-1176 C1007L/R1008H/Q1011G): as the sequence (Q14671 828-1176 N971A/H972R/Q975S) above, with A144N, R145H, S148Q, C180L, R181H, Q184G counted along it
# Sequence of PUM1 PUF domain R1-RLT (Q14671 828-1176 S863R/R864L/Q867T): as the sequence (Q14671 828-1176 N971A/H972R/Q975S) above, with S36R, R37L, Q40T, A144N, R145H, S148Q counted along it
# Sequence of PUM1 PUF domain R7-RGL (Q14671 828-1176 S1079R/N1080G/E1083L): as the sequence (Q14671 828-1176 N971A/H972R/Q975S) above, with A144N, R145H, S148Q, S252R, N253G, E256L counted along it
# Sequence of PUM1 PUF domain R5-KQV (Q14671 828-1176 C1007K/R1008Q/Q1011V): as the sequence (Q14671 828-1176 N971A/H972R/Q975S) above, with A144N, R145H, S148Q, C180K, R181Q, Q184V counted along it
# Sequence of PUM1 PUF domain R5-KTL (Q14671 828-1176 C1007K/R1008T/Q1011L): as the sequence (Q14671 828-1176 N971A/H972R/Q975S) above, with A144N, R145H, S148Q, C180K, R181T, Q184L counted along it
# Sequence of PUM1 PUF domain R8-YYR (Q14671 828-1176 N1122Y/Q1126R): as the sequence (Q14671 828-1176 N971A/H972R/Q975S) above, with A144N, R145H, S148Q, N295Y, Q299R counted along it
# Sequence of PUM1 PUF domain R5-LWV (Q14671 828-1176 C1007L/R1008W/Q1011V): as the sequence (Q14671 828-1176 N971A/H972R/Q975S) above, with A144N, R145H, S148Q, C180L, R181W, Q184V counted along it
# Sequence of PUM1 PUF domain R8-PWY (Q14671 828-1176 N1122P/Y1123W/Q1126Y): as the sequence (Q14671 828-1176 N971A/H972R/Q975S) above, with A144N, R145H, S148Q, N295P, Y296W, Q299Y counted along it
# Sequence of PUM1 PUF domain R3-RTF (Q14671 828-1176 C935R/R936T/Q939F): as the sequence (Q14671 828-1176 N971A/H972R/Q975S) above, with C108R, R109T, Q112F, A144N, R145H, S148Q counted along it
# Sequence of PUM1 PUF domain R2-VYL (Q14671 828-1176 N899V/Q903L): as the sequence (Q14671 828-1176 N971A/H972R/Q975S) above, with N72V, Q76L, A144N, R145H, S148Q counted along it
# Sequence of PUM1 PUF domain R8-SYN (Q14671 828-1176 N1122S/Q1126N): as the sequence (Q14671 828-1176 N971A/H972R/Q975S) above, with A144N, R145H, S148Q, N295S, Q299N counted along it
# Sequence of PUM1 PUF domain R7-GIV (Q14671 828-1176 S1079G/N1080I/E1083V): as the sequence (Q14671 828-1176 N971A/H972R/Q975S) above, with A144N, R145H, S148Q, S252G, N253I, E256V counted along it
# Sequence of PUM1 PUF domain R3-TCD (Q14671 828-1176 C935T/R936C/Q939D): as the sequence (Q14671 828-1176 N971A/H972R/Q975S) above, with C108T, R109C, Q112D, A144N, R145H, S148Q counted along it
# Sequence of PUM1 PUF domain R7-TPG (Q14671 828-1176 S1079T/N1080P/E1083G): as the sequence (Q14671 828-1176 N971A/H972R/Q975S) above, with A144N, R145H, S148Q, S252T, N253P, E256G counted along it
# Sequence of PUM1 PUF domain R3-SPD (Q14671 828-1176 C935S/R936P/Q939D): as the sequence (Q14671 828-1176 N971A/H972R/Q975S) above, with C108S, R109P, Q112D, A144N, R145H, S148Q counted along it
# Sequence of PUM1 PUF domain R3-SPW (Q14671 828-1176 C935S/R936P/Q939W): as the sequence (Q14671 828-1176 N971A/H972R/Q975S) above, with C108S, R109P, Q112W, A144N, R145H, S148Q counted along it
sequence,measurement,setting,value
GGCUAGAACUAGUGGAUCCCCCGGCGCCCGGCGGCUCGAGCCCGGGUAAGUGUAAAUCGUCUGCAUGCCGCCGGGCGCCAUGCCUGCAGGUCGACUCUAGAAAACAUG,binding signal,[1],4.76 log2 enrichment (interaction score)
GGCUAGAACUAGUGGAUCCCCCGGCGCCCGGCGGCUCGAGCCCGGGUAAGUCUAAAUAGUCUGCAUGCCGCCGGGCGCCAUGCCUGCAGGUCGACUCUAGAAAACAUG,binding signal,[2],1.29 log2 enrichment (interaction score)
GGCUAGAACUAGUGGAUCCCCCGGCGCCCGGCGGCUCGAGCCCGGGUAAGUGUAAUUAGUCUGCAUGCCGCCGGGCGCCAUGCCUGCAGGUCGACUCUAGAAAACAUG,binding signal,[3],2.83 log2 enrichment (interaction score)
GGCUAGAACUAGUGGAUCCCCCGGCGCCCGGCGGCUCGAGCCCGGGUAAGUGUAAAUGGUCUGCAUGCCGCCGGGCGCCAUGCCUGCAGGUCGACUCUAGAAAACAUG,binding signal,[1],3.03 log2 enrichment (interaction score)
GGCUAGAACUAGUGGAUCCCCCGGCGCCCGGCGGCUCGAGCCCGGGUAAGUGUAAAAAGUCUGCAUGCCGCCGGGCGCCAUGCCUGCAGGUCGACUCUAGAAAACAUG,binding signal,[4],2.41 log2 enrichment (interaction score)
GGCUAGAACUAGUGGAUCCCCCGGCGCCCGGCGGCUCGAGCCCGGGUAAGUGUAAAUUGUCUGCAUGCCGCCGGGCGCCAUGCCUGCAGGUCGACUCUAGAAAACAUG,binding signal,[1],4.16 log2 enrichment (interaction score)
GGCUAGAACUAGUGGAUCCCCCGGCGCCCGGCGGCUCGAGCCCGGGUAAGCGUAAAUAGUCUGCAUGCCGCCGGGCGCCAUGCCUGCAGGUCGACUCUAGAAAACAUG,binding signal,[5],2.57 log2 enrichment (interaction score)
same,binding signal,[6],5.94 log2 enrichment (interaction score)
same,binding signal,[7],2.66 log2 enrichment (interaction score)
GGCUAGAACUAGUGGAUCCCCCGGCGCCCGGCGGCUCGAGCCCGGGUAAGUGUACAUAGUCUGCAUGCCGCCGGGCGCCAUGCCUGCAGGUCGACUCUAGAAAACAUG,binding signal,[8],3.28 log2 enrichment (interaction score)
same,binding signal,[9],2.44 log2 enrichment (interaction score)
GGCUAGAACUAGUGGAUCCCCCGGCGCCCGGCGGCUCGAGCCCGGGUAAGUGUUAAUAGUCUGCAUGCCGCCGGGCGCCAUGCCUGCAGGUCGACUCUAGAAAACAUG,binding signal,[10],1.72 log2 enrichment (interaction score)
same,binding signal,[11],4.94 log2 enrichment (interaction score)
same,binding signal,[12],2.42 log2 enrichment (interaction score)
same,binding signal,[13],2.42 log2 enrichment (interaction score)
GGCUAGAACUAGUGGAUCCCCCGGCGCCCGGCGGCUCGAGCCCGGGUAAGUUUAAAUAGUCUGCAUGCCGCCGGGCGCCAUGCCUGCAGGUCGACUCUAGAAAACAUG,binding signal,[2],3.07 log2 enrichment (interaction score)
same,binding signal,[14],4.42 log2 enrichment (interaction score)
same,binding signal,[15],2.42 log2 enrichment (interaction score)
GGCUAGAACUAGUGGAUCCCCCGGCGCCCGGCGGCUCGAGCCCGGGUAAGUGUAUAUAGUCUGCAUGCCGCCGGGCGCCAUGCCUGCAGGUCGACUCUAGAAAACAUG,binding signal,[8],2.12 log2 enrichment (interaction score)
same,binding signal,[9],3.14 log2 enrichment (interaction score)
GGCUAGAACUAGUGGAUCCCCCGGCGCCCGGCGGCUCGAGCCCGGGUAAGUGUAAGUAGUCUGCAUGCCGCCGGGCGCCAUGCCUGCAGGUCGACUCUAGAAAACAUG,binding signal,[16],4.9 log2 enrichment (interaction score)
GGCUAGAACUAGUGGAUCCCCCGGCGCCCGGCGGCUCGAGCCCGGGUAAGUGUAAAUAGUCUGCAUGCCGCCGGGCGCCAUGCCUGCAGGUCGACUCUAGAAAACAUG,binding signal,[8],4.61 log2 enrichment (interaction score)
same,binding signal,[9],4.34 log2 enrichment (interaction score)
same,binding signal,[17],3.13 log2 enrichment (interaction score)
same,binding signal,[6],5.34 log2 enrichment (interaction score)
same,binding signal,[18],3.36 log2 enrichment (interaction score)
same,binding signal,[19],2.93 log2 enrichment (interaction score)
same,binding signal,[20],2.63 log2 enrichment (interaction score)
GGCUAGAACUAGUGGAUCCCCCGGCGCCCGGCGGCUCGAGCCCGGGUAAGUGUGAAUAGUCUGCAUGCCGCCGGGCGCCAUGCCUGCAGGUCGACUCUAGAAAACAUG,binding signal,[19],3.21 log2 enrichment (interaction score)
same,binding signal,[20],4.33 log2 enrichment (interaction score)
same,binding signal,[11],1.06 log2 enrichment (interaction score)
same,binding signal,[13],1.82 log2 enrichment (interaction score)
GGCUAGAACUAGUGGAUCCCCCGGCGCCCGGCGGCUCGAGCCCGGGUAAGUGUCAAUAGUCUGCAUGCCGCCGGGCGCCAUGCCUGCAGGUCGACUCUAGAAAACAUG,binding signal,[19],1.33 log2 enrichment (interaction score)
same,binding signal,[10],2.84 log2 enrichment (interaction score)
same,binding signal,[20],1.75 log2 enrichment (interaction score)
same,binding signal,[11],6.86 log2 enrichment (interaction score)
same,binding signal,[12],5.39 log2 enrichment (interaction score)
